Data published in the supplement of paper PMC10849652.
About 7,900 targets were measured; listed, in parts, are those with a hit and a random draw of the rest. About 0.6% of all pairs of compound and target were hits.

Tests used:
Experiment in all cases: log2 fold change, soluble protein after heating vs DMSO (PISA); higher = thermal stabilisation; K562 cells, 10 uM, 30 min; active = over 0.2 and 3.5 SD of the protein, either way, in both replicates (recomputed)
[1] = compound: CC[C@@H]1C(=O)N(C)c2cnc(Nc3ccc(C(=O)NC4CCN(C)CC4)cc3OC)nc2N1C1CCCC1
Outline: (§1)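 K562 cells at 2×10^6 cells/mL were treated with 10 μM compound for 30 min. Aliquots were heated for 3 min across 48°C-58°C, pooled, and extracted in PBS with 0.5% NP-40 at 4°C; soluble protein was the supernatant after 21,000xg for 90 min. Soluble protein was quantified by TMTpro 16plex LC-MS/MS with channel sums equalised, and reported as log2 fold change in thermal stability against DMSO controls, with values from duplicates.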

volasertib = compound: CC[C@@H]1C(=O)N(C)c2cnc(Nc3ccc(C(=O)N[C@H]4CC[C@H](N5CCN(CC6CC6)CC5)CC4)cc3OC)nc2N1C(C)C [volasertib]
Outline: as §1

[2] = compound: CC[C@H](C)N1C=C(C2=C(C=C(C=C21)C3=CN=C(C=C3)N4CCNCC4)C(=O)NCC5=C(C=C(NC5=O)C)C)C
Outline: as §1

epoxomicin = compound: CC[C@H](C)[C@@H](C(=O)N[C@@H]([C@@H](C)O)C(=O)N[C@@H](CC(C)C)C(=O)[C@]1(CO1)C)NC(=O)[C@H]([C@@H](C)CC)N(C)C(=O)C [epoxomicin]
Outline: as §1

[3] = compound: CCn1c(C(=O)N(C2CC2)C2CC2)cc2c3c(ncn3C)c(Nc3cc(C)n(C)n3)nc21
Outline: as §1

[4] = compound: CCn1cc(-c2ccnc3[nH]c(-c4cccc(CN(C)C)c4)cc23)c(-c2ccc(NC(=O)N(C)C)cc2)n1
Outline: as §1

[5] = compound: CN(C)CC(=O)Nc1ccc2[nH]c(=O)c3ccccc3c2c1
Outline: as §1

rosiglitazone = compound: CN(CCOC1=CC=C(C=C1)C[C@H]2C(=O)NC(=O)S2)C3=CC=CC=N3 (racemic) [rosiglitazone]
Outline: as §1

[6] = compound: CN1C2=C(C3=C1C(=O)N(N=C3)CC4=CC(=CC=C4)N)SC(=C2)S(=O)C
Outline: as §1

[7] = compound: CN1CCC(CNc2ccc3ncc(-c4cccc(OC(F)(F)F)c4)n3n2)CC1
Outline: as §1

saracatinib = compound: CN1CCN(CCOc2cc(OC3CCOCC3)c3c(Nc4c(Cl)ccc5c4OCO5)ncnc3c2)CC1 [saracatinib]
Outline: as §1

sotrastaurin = compound: CN1CCN(c2nc(C3=C(c4c[nH]c5ccccc45)C(=O)NC3=O)c3ccccc3n2)CC1 [sotrastaurin]
Outline: as §1

alvocidib = compound: CN1CC[C@H](c2c(O)cc(O)c3c(=O)cc(-c4ccccc4Cl)oc23)[C@H](O)C1 [alvocidib]
Outline: as §1

Tubastatin A = compound: CN1CCc2c(c3ccccc3n2Cc2ccc(C(=O)NO)cc2)C1 [Tubastatin A]
Outline: as §1

[8] = compound: CNC(=O)C1=CC=CC=C1NC2=NC(=NC=C2Cl)NC3=C(C=C(C=C3)N4CCOCC4)OC
Outline: as §1

defactinib = compound: CNC(=O)c1ccc(Nc2ncc(C(F)(F)F)c(NCc3nccnc3N(C)S(C)(=O)=O)n2)cc1 [defactinib]
Outline: as §1

rucaparib = compound: CNCc1ccc(-c2[nH]c3cc(F)cc4c3c2CCNC4=O)cc1 [rucaparib]
Outline: as §1

[9] = compound: CNc1nc(-c2ccc3c(N)n[nH]c3c2)cc(N2C[C@@H](C(=O)NC3CCCCC3)CC[C@H]2C)n1
Outline: as §1

encorafenib = compound: COC(=O)N[C@@H](C)CNc1nccc(-c2cn(C(C)C)nc2-c2cc(Cl)cc(NS(C)(=O)=O)c2F)n1 [encorafenib]
Outline: as §1

[10] = compound: COC(=O)[C@H](CCSC)NC(=O)C1=C(C=C(C=C1)NC[C@H](CS)N)C2=CC=CC=C2
Outline: as §1

Measured: log2 fold change

IFT74 (UniProt Q96LB3)
Sequence of UniProt Q96LB3 (Q96LB3 whole entry, looked up): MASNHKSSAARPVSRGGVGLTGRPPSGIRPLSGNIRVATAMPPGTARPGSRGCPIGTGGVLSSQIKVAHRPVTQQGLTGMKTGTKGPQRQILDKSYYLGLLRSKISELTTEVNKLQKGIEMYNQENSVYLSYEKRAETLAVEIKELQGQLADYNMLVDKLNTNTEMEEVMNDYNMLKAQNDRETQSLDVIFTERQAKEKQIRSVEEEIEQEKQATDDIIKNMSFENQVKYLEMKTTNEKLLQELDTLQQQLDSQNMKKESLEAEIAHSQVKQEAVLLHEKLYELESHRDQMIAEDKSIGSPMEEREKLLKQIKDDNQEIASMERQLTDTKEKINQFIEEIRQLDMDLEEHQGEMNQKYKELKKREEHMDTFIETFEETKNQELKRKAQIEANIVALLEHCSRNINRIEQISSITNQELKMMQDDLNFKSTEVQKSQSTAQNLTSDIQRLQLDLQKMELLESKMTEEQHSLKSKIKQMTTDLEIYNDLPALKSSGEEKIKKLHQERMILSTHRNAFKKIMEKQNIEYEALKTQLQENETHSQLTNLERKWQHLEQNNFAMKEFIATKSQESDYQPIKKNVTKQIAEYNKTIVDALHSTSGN
inactive: [1] 0.125 | volasertib 0.01 | [2] -0.319 | epoxomicin -0.061 | [3] -0.057 | [4] 0 | [5] -0.051 | rosiglitazone 0.031 | [6] 0.025 | [7] -0.05 | saracatinib -0.079 | sotrastaurin -0.001 | alvocidib 0.048 | Tubastatin A 0.259 | [8] -0.223 | defactinib 0.028 | rucaparib 0.06 | [9] 0.003 | encorafenib -0.055 | [10] 0.075

GLB1 (UniProt P16278)
Sequence of UniProt P16278 (P16278 whole entry, looked up): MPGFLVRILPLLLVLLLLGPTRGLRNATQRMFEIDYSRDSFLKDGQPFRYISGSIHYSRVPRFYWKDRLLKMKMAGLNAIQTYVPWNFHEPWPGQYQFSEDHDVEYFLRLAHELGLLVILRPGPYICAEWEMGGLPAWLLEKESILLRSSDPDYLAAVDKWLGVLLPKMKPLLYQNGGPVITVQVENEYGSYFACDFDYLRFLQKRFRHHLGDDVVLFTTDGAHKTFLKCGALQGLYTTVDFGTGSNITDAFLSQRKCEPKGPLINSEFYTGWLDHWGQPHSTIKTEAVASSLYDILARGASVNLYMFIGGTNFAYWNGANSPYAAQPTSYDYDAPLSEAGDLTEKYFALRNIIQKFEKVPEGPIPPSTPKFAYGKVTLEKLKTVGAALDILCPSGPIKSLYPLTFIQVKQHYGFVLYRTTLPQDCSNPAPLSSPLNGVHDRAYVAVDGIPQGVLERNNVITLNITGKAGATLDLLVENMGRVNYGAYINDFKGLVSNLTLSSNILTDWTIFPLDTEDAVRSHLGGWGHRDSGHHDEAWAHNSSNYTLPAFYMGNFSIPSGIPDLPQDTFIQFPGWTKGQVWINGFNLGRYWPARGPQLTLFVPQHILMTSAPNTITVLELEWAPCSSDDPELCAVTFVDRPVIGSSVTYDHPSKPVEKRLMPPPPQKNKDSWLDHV
inactive: [2] 0.007 | epoxomicin -0.01 | [3] 0.038 | [4] 0.057 | [5] 0.002 | rosiglitazone -0.023 | [6] 0.037 | saracatinib -0.011 | sotrastaurin 0.059 | alvocidib -0.018 | Tubastatin A -0.032 | [8] 0.034 | defactinib 0.004 | rucaparib 0 | [9] 0.002 | encorafenib 0.003 | [10] 0.036
active: [1] -0.707 | volasertib -1.11 | [7] -0.751

GLUD1 (UniProt P00367)
Sequence of UniProt P00367 (P00367 whole entry, looked up): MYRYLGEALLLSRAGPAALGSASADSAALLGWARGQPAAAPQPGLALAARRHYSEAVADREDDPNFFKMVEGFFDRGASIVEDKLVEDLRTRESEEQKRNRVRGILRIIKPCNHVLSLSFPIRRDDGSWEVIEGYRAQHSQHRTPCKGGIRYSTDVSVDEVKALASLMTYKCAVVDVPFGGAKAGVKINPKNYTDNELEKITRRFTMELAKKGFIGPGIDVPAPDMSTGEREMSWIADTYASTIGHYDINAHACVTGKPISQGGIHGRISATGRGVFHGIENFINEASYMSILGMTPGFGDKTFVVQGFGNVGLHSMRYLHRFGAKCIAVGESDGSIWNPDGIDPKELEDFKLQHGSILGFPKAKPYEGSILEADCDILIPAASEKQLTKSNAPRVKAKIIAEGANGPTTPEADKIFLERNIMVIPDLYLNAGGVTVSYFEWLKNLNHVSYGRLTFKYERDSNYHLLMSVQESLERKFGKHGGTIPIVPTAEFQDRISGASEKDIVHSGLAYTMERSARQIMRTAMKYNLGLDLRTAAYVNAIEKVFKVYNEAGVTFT
inactive: [1] 0.146 | volasertib 0.25 | [2] 0.034 | epoxomicin 0.024 | [3] 0.126 | [4] -0.054 | [5] 0 | rosiglitazone -0.007 | [6] -0.128 | [7] 0.102 | saracatinib 0.161 | sotrastaurin 0.14 | alvocidib -0.002 | Tubastatin A -0.04 | [8] 0.096 | defactinib 0.041 | rucaparib -0.099 | [9] 0.089 | encorafenib -0.056 | [10] 0.002

HIKESHI (UniProt Q53FT3)
Sequence of UniProt Q53FT3 (Q53FT3 whole entry, looked up): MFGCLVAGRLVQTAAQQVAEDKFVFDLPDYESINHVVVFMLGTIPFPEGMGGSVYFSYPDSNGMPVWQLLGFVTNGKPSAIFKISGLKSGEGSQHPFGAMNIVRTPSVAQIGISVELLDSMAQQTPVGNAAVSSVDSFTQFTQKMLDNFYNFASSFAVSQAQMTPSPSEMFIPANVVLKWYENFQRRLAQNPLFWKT
inactive: [1] -0.116 | volasertib -0.178 | [2] 0.022 | epoxomicin -0.013 | [3] -0.015 | [4] 0.001 | [5] 0.008 | rosiglitazone 0.035 | [6] -0.018 | [7] 0.077 | saracatinib 0.03 | sotrastaurin 0.043 | alvocidib -0.068 | Tubastatin A -0.01 | [8] 0.046 | defactinib -0.038 | rucaparib 0.029 | [9] -0.003 | encorafenib 0.024 | [10] 0.028

HS1BP3 (UniProt Q53T59)
Sequence of UniProt Q53T59 (Q53T59 whole entry, looked up): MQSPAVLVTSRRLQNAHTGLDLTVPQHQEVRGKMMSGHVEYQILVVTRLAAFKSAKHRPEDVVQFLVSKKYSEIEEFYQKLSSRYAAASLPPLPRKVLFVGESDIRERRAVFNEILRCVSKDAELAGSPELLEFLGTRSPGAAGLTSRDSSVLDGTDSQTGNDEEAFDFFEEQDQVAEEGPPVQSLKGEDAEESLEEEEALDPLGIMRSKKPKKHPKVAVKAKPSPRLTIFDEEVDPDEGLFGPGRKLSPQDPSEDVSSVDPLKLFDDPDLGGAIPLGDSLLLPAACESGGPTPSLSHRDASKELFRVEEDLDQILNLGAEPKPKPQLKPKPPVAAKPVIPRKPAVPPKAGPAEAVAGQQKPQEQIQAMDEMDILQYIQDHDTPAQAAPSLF
active: volasertib -0.343 | [9] 0.371
inactive: [1] -0.038 | [2] 0.073 | epoxomicin 0.056 | [3] -0.043 | [5] 0.012 | rosiglitazone 0.07 | [6] -0.041 | saracatinib 0.107 | sotrastaurin -0.078 | alvocidib -0.275 | [8] -0.005 | defactinib -0.066 | rucaparib -0.038 | encorafenib 0.037 | [10] -0.175

IFITM3 (UniProt Q01628)
Sequence of UniProt Q01628 (Q01628 whole entry, looked up): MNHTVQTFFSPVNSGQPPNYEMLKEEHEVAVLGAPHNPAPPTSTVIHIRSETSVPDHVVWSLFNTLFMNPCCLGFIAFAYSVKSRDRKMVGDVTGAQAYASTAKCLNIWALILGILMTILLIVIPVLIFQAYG
inactive: [1] -0.004 | volasertib 0.033 | [2] 0.023 | epoxomicin -0.007 | [3] -0.124 | [5] 0.175 | rosiglitazone -0.096 | [6] -0.015 | saracatinib -0.022 | sotrastaurin 0.035 | alvocidib -0.011 | Tubastatin A 0.241 | [8] 0.044 | defactinib -0.165 | rucaparib 0.093 | [9] 0.03 | encorafenib 0.1 | [10] 0.008

GAGE12F (UniProt P0CL80)
Sequence of UniProt P0CL80 (P0CL80 whole entry, looked up): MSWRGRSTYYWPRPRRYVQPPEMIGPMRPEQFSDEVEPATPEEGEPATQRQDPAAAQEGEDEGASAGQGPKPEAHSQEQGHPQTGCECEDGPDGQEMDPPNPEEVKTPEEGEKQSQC
inactive: [1] 0.037 | volasertib 0.069 | [2] -0.033 | epoxomicin 0.034 | [3] -0.039 | [4] -0.058 | [5] -0.095 | rosiglitazone 0.002 | [6] -0.049 | [7] -0.234 | saracatinib 0.007 | sotrastaurin 0.053 | alvocidib 0.052 | Tubastatin A 0.009 | [8] -0.081 | defactinib 0.095 | rucaparib 0.033 | [9] -0.051 | encorafenib -0.031 | [10] -0.02

HSPA8 (UniProt E9PN89)
inactive: [1] 0.167 | volasertib 0.114 | [2] -0.205 | epoxomicin -0.278 | [3] -0.127 | [4] 0.178 | [5] -0.139 | rosiglitazone 0.049 | [7] -0.154 | sotrastaurin 0.105 | alvocidib 0.281 | Tubastatin A -0.018 | [8] -0.057 | defactinib 0.044 | rucaparib 0.101 | encorafenib 0.023 | [10] -0.036

HADHB (UniProt P55084)
inactive: [1] 0.082 | volasertib 0.462 | [2] 0.123 | epoxomicin 0.05 | [3] 0.161 | [4] -0.223 | [5] 0.015 | rosiglitazone -0.039 | [6] -0.058 | [7] -0.223 | saracatinib -0.111 | sotrastaurin 0.011 | alvocidib -0.283 | Tubastatin A 0.027 | [8] 0.064 | defactinib -0.18 | rucaparib 0.131 | encorafenib 0.001 | [10] -0.223
active: [9] 0.62

HOMER1 (UniProt Q86YM7)
inactive: [1] -0.018 | volasertib 0.024 | [2] -0.099 | epoxomicin 0.006 | [3] 0.017 | [4] -0.025 | [5] 0.018 | rosiglitazone -0.011 | [6] -0.018 | [7] 0.033 | saracatinib 0.032 | sotrastaurin 0.045 | alvocidib -0.047 | Tubastatin A -0.084 | [8] 0.021 | defactinib 0.015 | rucaparib 0.021 | [9] 0.007 | encorafenib 0.04 | [10] -0.047

HSD17B12 (UniProt Q53GQ0)
inactive: [1] -0.046 | volasertib -0.183 | [2] 0 | epoxomicin -0.013 | [3] -0.036 | [4] -0.104 | [5] 0.01 | rosiglitazone -0.016 | [6] -0.039 | [7] 0.037 | saracatinib -0.037 | sotrastaurin 0.151 | alvocidib -0.082 | Tubastatin A -0.007 | [8] 0.005 | defactinib -0.024 | rucaparib -0.043 | [9] 0.038 | encorafenib 0.027 | [10] 0.013

GBA2 (UniProt Q9HCG7)
Sequence of UniProt Q9HCG7 (Q9HCG7 whole entry, looked up): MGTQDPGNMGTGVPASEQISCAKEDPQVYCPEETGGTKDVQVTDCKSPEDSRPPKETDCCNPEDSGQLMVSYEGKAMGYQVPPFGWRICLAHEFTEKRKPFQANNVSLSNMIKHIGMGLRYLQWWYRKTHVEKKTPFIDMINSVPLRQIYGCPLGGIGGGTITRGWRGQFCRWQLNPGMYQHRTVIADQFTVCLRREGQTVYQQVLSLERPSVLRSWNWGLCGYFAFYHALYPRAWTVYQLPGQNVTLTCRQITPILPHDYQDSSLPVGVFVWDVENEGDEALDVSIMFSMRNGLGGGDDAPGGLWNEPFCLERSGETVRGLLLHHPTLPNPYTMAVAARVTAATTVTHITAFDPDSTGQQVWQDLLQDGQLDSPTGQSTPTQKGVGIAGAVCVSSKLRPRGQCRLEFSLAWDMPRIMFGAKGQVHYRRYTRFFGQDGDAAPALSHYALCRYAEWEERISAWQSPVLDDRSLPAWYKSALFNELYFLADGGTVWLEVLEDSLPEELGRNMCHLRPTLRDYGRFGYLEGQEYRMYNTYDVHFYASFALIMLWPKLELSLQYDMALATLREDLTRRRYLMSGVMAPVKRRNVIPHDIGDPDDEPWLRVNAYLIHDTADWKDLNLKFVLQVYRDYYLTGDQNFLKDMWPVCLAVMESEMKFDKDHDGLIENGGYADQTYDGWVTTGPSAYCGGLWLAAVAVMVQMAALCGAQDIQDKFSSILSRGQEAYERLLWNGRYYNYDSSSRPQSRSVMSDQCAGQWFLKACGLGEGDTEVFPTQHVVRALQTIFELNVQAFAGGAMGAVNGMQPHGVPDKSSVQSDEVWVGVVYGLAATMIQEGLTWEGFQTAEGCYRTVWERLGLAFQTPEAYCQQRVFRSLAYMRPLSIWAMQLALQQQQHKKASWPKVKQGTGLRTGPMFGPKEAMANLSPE
active: volasertib 0.308
inactive: [1] 0 | [2] -0.082 | epoxomicin -0.062 | [3] -0.075 | [5] 0.027 | rosiglitazone -0.07 | [6] -0.085 | saracatinib -0.046 | sotrastaurin -0.026 | alvocidib -0.063 | Tubastatin A -0.03 | [8] -0.012 | defactinib -0.07 | rucaparib -0.266 | [9] 0.11 | encorafenib 0.084 | [10] 0.071

HBQ1 (UniProt P09105)
Sequence of UniProt P09105 (P09105 whole entry, looked up): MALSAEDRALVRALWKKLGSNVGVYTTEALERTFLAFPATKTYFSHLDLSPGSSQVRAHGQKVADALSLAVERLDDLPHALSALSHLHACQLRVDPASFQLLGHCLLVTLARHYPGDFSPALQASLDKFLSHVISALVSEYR
active: epoxomicin 0.375
inactive: [1] 0.01 | volasertib -0.014 | [2] -0.005 | [3] 0.069 | [4] -0.064 | [5] 0.047 | rosiglitazone 0.021 | [6] -0.145 | [7] 0.063 | saracatinib -0.029 | sotrastaurin 0.007 | alvocidib -0.034 | Tubastatin A -0.011 | [8] -0.013 | defactinib -0.009 | rucaparib -0.027 | [9] 0.008 | encorafenib -0.007 | [10] 0.028

GALK1 isoform 2 (UniProt P51570)
inactive: [1] -0.03 | volasertib -0.009 | [2] 0.053 | epoxomicin 0.131 | [3] 0.026 | [4] -0.064 | [5] 0.106 | rosiglitazone 0.024 | [6] -0.049 | [7] -0.03 | saracatinib 0.117 | sotrastaurin -0.096 | alvocidib -0.035 | Tubastatin A -0.011 | [8] -0.049 | defactinib -0.032 | rucaparib -0.014 | [9] 0.055 | encorafenib 0.007 | [10] -0.006

H2AZ1 (UniProt P0C0S5)
inactive: [1] 0 | volasertib 0.065 | [2] -0.084 | epoxomicin -0.311 | [3] 0.054 | [4] 0.103 | [5] -0.071 | rosiglitazone -0.052 | [6] 0.435 | [7] 0.026 | saracatinib -0.082 | sotrastaurin 0.067 | alvocidib 0.093 | Tubastatin A -0.017 | [8] -0.102 | defactinib 0.259 | rucaparib 0.396 | [9] -0.014 | encorafenib 0.107 | [10] 0.105

GCC2 (UniProt Q8IWJ2)
inactive: [1] 0.094 | volasertib -0.116 | [2] 0.053 | epoxomicin -0.005 | [3] 0.038 | [4] 0.013 | [5] 0.026 | rosiglitazone -0.01 | [6] 0.196 | [7] 0.031 | saracatinib -0.051 | sotrastaurin -0.077 | alvocidib 0.117 | Tubastatin A 0.053 | [8] 0.061 | defactinib 0.026 | rucaparib 0.175 | [9] 0.031 | encorafenib 0.136 | [10] -0.049

FHOD1 (UniProt Q9Y613)
Sequence of UniProt Q9Y613 (Q9Y613 whole entry, looked up): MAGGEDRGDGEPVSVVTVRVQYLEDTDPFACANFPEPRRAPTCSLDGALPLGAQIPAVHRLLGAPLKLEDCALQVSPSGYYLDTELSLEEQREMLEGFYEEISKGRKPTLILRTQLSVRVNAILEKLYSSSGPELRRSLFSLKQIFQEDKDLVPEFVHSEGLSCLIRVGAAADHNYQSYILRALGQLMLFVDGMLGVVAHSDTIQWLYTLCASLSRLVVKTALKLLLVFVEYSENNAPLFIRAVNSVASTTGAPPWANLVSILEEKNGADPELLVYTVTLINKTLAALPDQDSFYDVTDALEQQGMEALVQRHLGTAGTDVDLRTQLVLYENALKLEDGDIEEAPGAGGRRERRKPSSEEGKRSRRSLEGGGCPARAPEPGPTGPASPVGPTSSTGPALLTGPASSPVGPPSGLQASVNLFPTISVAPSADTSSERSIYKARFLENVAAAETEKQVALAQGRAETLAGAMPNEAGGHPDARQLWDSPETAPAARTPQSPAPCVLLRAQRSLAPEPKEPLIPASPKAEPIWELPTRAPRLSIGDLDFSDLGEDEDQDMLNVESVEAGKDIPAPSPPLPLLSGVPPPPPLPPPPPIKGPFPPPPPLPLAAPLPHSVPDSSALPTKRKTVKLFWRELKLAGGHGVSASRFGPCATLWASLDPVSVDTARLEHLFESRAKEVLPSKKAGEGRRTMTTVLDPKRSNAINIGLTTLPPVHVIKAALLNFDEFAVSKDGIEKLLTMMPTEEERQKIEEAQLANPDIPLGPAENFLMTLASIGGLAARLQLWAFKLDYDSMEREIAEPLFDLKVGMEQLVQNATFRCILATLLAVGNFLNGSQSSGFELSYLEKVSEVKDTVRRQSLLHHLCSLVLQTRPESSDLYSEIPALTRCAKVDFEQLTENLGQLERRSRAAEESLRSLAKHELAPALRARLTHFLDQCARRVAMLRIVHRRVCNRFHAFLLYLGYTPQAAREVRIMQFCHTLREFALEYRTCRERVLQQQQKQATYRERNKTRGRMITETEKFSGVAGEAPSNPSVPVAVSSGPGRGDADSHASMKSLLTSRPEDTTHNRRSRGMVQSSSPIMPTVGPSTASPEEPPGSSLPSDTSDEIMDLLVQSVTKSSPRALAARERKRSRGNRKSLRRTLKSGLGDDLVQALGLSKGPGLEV
inactive: [1] 0.127 | volasertib -0.055 | [2] 0.075 | epoxomicin -0.171 | [3] -0.148 | [4] 0.093 | [5] -0.048 | rosiglitazone 0.039 | [6] 0.372 | [7] -0.022 | saracatinib -0.143 | sotrastaurin -0.112 | alvocidib 0.292 | [8] -0.027 | defactinib -0.042 | rucaparib 0.442 | [9] 0.101 | encorafenib 0.187 | [10] 0.049
